# RXFP1 antag: blocks the human relaxin receptor RXFP1 | Q9HBX9 | HEK293-RXFP1, relaxin-stimulated cAMP HTRF, 30 min; stronger effect = lower value | activity change, negative = inhibition, % at 57.5 µM | 350,000 tested, 0.59% active | AID 1259400;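 active means activity change of -60% or lower, but not beyond a set lower limit; inconclusive means change between -60% and -40%, or beyond the set limit; inactive means change above -40%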; further: on the % scale 0 is the no-effect control and ±100 the full control effect
# Target sequence (Q9HBX9 whole entry, looked up): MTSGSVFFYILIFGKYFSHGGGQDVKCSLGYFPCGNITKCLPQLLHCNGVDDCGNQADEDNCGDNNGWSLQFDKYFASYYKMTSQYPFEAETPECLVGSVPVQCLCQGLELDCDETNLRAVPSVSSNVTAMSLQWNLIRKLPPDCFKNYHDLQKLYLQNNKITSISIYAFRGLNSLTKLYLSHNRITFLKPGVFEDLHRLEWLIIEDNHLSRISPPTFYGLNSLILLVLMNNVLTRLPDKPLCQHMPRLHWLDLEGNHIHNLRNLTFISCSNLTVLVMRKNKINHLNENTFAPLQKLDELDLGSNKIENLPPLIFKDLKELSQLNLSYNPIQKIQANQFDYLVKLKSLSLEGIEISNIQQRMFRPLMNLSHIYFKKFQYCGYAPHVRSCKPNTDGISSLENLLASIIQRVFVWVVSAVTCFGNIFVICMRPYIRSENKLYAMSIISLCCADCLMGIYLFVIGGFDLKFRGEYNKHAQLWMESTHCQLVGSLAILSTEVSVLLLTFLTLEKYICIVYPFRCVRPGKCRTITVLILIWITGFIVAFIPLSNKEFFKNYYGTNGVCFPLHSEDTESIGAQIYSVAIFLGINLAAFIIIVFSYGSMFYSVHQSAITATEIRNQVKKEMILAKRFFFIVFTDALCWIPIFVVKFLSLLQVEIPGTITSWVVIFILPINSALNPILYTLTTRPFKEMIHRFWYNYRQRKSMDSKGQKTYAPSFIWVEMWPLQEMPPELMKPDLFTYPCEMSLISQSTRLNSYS
# ClpP mod: qHTS Assay for Activators of ClpP; purified B. subtilis ClpP, FRET peptide cleavage, 20 min; Potency, µM (doses to about 57.5 µM), without a hit: at the highest dose activity change, negative = active; 340,000 tested, 1.9% active; ATP-dependent Clp protease proteolytic subunit (Bacillus subtilis (strain 168)), P80244; active means well fitted falling curve with a large enough effect; inconclusive means small, poorly fitted or top-dose-only effect; inactive means no such curve, though single readings can be large or run the other way; further: potency means the concentration at half of the fitted maximal effect; the source files actives as falling curves though it sought activators and does not explain the sign; nearly all actives have a fitted effect of over 65% in size
#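 ClpP 10 microg/mL final, pH 8 Tris/KCl buffer with BSA, glycerol, Tween-20; compound pinned in; FRET-FV substrate; RT 20 min; Ex320/Em430; ΔFRET vs ADEP 5.8 microM, DMSO, no enzyme.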
# gsp ag: agonists of gsp mutant (McCune-Albright syndrome) | 340,000 tested, 0.13% active | Potency, µM (doses to about 76.9 µM), for the others: top-dose activation (cAMP increase), actives largely listed as activators | AID 624287 | gsp mutant cells, cAMP HTRF, 30 min; active means well fitted activation curve with a large enough effect; inconclusive means small, poorly fitted or top-dose-only effect, or another doubt; inactive means no such curve, though single readings can be large or run the other way; cell line not stated here;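 further: phosphodiesterase inhibitor Ro 20-1724 added with compounds to block cAMP breakdown; potency means the concentration at half of the fitted maximal effect; nearly all actives have a fitted effect of over 60% in size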
#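 Cells stably selected in G418 were plated at 2000/well, grown 16-24 hr, then given compounds in DMSO with the PDE inhibitor […] (300 uM solution added) for 30 min at 37C; cAMP was read by HTRF.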
# RXFP1 agonist: activates the human relaxin receptor RXFP1; Q9HBX9; HEK293T-RXFP1 cAMP TR-FRET, 30 min; response scale: percent of porcine relaxin response, buffer zero; Potency, µM (doses to about 57.5 µM), for the others: at the top dose activation, actives largely listed as activators; 370,000 tested, 0.3% active; active means well fitted activation curve with a large enough effect; inconclusive means small, poorly fitted or top-dose-only effect; further: potency means the concentration at half of the fitted maximal effect; on the % scale 0 is the no-effect control and ±100 the full control effect; nearly all actives have a fitted effect of over 60% in size
#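 HEK293T cells stably expressing RXFP1 were pretreated with the PDE4 inhibitor Ro 20174, exposed to compounds for 30 min at 37C, lysed, and cAMP was read by TR-FRET. Data normalized to buffer (basal) and 29 nM porcine relaxin (100%).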
# pAkt inh: Akt phosphorylation inhibition. 360,000 tested, 0.32% active. Neuro2A IGF-stimulated pAkt S473 HTRF, 20 min; stronger effect = lower value. activity change, % for hits at 50 µM; in the data active means activity change below about -80%; inconclusive means mostly about -51% to -80%; further: on the % scale 0 is the no-effect control and ±100 the full control effect
#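 Neuro2A cells in DMEM with 0.5% FBS, overnight at 37 deg C, given compound at single 50 µM final, then IGF (6 nM final) for 20 min at 37 deg C. Lysed; phospho-Akt Ser473 by HTRF after 24 h, 665/615 ratio.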
# gsp antag: antagonizes gsp, the McCune-Albright syndrome mutation | gsp-mutant cells, cAMP HTRF, 30 min | AID 624288 | 340,000 tested, 0.4% active | Potency, µM (top dose mostly 76.9 µM), without a hit: at the top dose activity change, negative = inhibition, most hits filed as inhibitors; calls by dose curve; cell line not stated here;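 further: intracellular cAMP measured with PDE inhibitor Ro 20-1724 present during compound exposure; potency means the concentration at half of the fitted maximal effect; on the % scale 0 is the no-effect control and ±100 the full control effect; nearly all actives have a fitted effect of over 65% in size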
#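 G418-selected cells were plated in DMEM/10% FBS for 16-24 h at 37C, then treated with compounds plus the PDE inhibitor […] (300 uM solution added) for 30 min at 37C. Intracellular cAMP was measured by HTRF after 30 min lysis at room temperature.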
# The depositor's hits bear a star; i = inactive; ? = inconclusive; . = no result given; [ ] = another dose, or the depositor's remark. Sampled rows, rich in hits. Any-hit rate of the full collection: about 2.7%.
SMILES,RXFP1 antag,ClpP mod,gsp ag,RXFP1 agonist,pAkt inh,gsp antag
Cc1ccc2c(C)c(C(=O)NCCN3CCCC(O)C3)oc2c1C (stereo not given),-112*,-12%,-11%,2%,.,5%
CCCC(=O)Nc1c(-c2ccc(OC)cc2)c(=O)c2ccccc2n1C,21,16µM*,36%,3%,i,3%
Cn1c(=O)c2cc(NC(=O)NCc3ccc(F)cc3)ccc2n1Cc1cccc(C(F)(F)F)c1,.,5%,.,.,i,.
Cc1ccc(CNc2oc(-c3ccc(COc4ccc(C)cc4)o3)nc2C#N)cc1,-25,25µM*,.,3%,.,.
CCCCCCCCCCCCCCCCCCNC(=O)OC1CCN(C(=O)OC[C@H](COC(=O)N(Cc2cccc[n+]2CC)C(=O)c2ccccc2OC)OC)CC1,-26,.,.,.,.,.
Cc1cccc(C=Nc2ccccc2C(N)=O)c1,5,22µM*,-38%,2%,i,16%
N#Cc1c(/N=C/c2ccccc2)oc(-c2ccccc2)c1-c1ccccc1,15,35µM*,-23%,1%,i,0%
COc1ccccc1-c1nc(C#N)c(N2CCN(Cc3ccccc3)CC2)o1,-12,28µM*,7%,0%,i,-11%
Clc1ccc2c(c1)Nc1ccccc1S2,-9,.,.,.,.,.
COc1cccc(-c2ncc3ccccn23)c1,-7,?,-7%,1%,i,-4%
CCC(=O)C(Cc1ccccc1)(Cc1ccccc1)CC(C)N(C)C (stereo not given),-11,.,.,.,.,.
N#C/C(=C\c1ccc(Cl)cc1)c1nc2ncccc2[nH]1,2,-2%,-39%,0%,-105%*,14%
COc1ccc(C(=O)N2CCNC(=O)C2CC(=O)Nc2cc(Cl)ccc2OC)cc1 (stereo not given),-7,.,23%,1%,i,9%
O=C(CN1C2CCC1CC(NC(=O)Nc1ccccc1)C2)NCc1ccco1 (stereo not given),-11,-3%,-34%,1%,-107%*,9%
O=[N+]([O-])c1cccc(CSc2nnc3ccccn23)c1,3,.,26%[15.4 µM],25µM*,i,.
CN1CCN(C(=O)Cn2c(-c3cccs3)cc3ccccc32)CC1,-5,28µM*,.,1%,.,.
Cc1c(CCC(=O)O)c(=O)oc2c(C)c3occ(-c4ccc(Cl)cc4)c3cc12,3,-1%,11%[15.4 µM],2%,i,32µM*
COc1cccc2sc(NNC(=O)C3=COCCO3)nc12,-19,35µM*,14%[15.4 µM],1%,i,2%
Cn1cc(C(=O)Nc2cccc(F)c2)cn1,-9,3%,28%,0%,-122%*,6%
CCCCC(=O)Nc1cccc(-c2nc3ncccc3o2)c1,-2,16µM*,-49%,1%,i,6%
Nc1nc2ccccc2n1Cc1ccc(F)cc1,-7,.,.,.,.,.
Cc1ccc(N2CCN(S(=O)(=O)N3CCCCC3)CC2)c(C)c1,-70*,.,0%[15.4 µM],0%,i,-9%
Cc1ccc(N/N=C(/Sc2nnnn2-c2ccccc2)C(=O)c2ccccc2)cc1,.,0%,1%,0%,i,25µM*
COC(=O)C1=C(C)NC2=C(C(=O)CC(C)(C)C2)C1c1ccsc1 (stereo not given),-5,28µM*,5%,1%,i,-5%
CC(C)(C)NC(=O)Cn1nc(C(F)(F)F)c2c1CCCC2,-4,.,-32%,1%,i,1%
SMILES,RXFP1 antag,ClpP mod,gsp ag,RXFP1 agonist,pAkt inh,gsp antag
Cc1ccccc1OCC(=O)NCC(=O)OCC(=O)c1ccc(-c2ccccc2)cc1,.,-1%,.,.,.,.
Brc1cc(Br)c[n+](CCc2ccccc2)c1,.,-2%,.,.,.,.
Cc1ccc(N(CC(=O)NC2CCCC2)C(=O)CCC(=O)Nc2ccccn2)cc1,3,.,-4%[15.4 µM],7%,i,10%
Cc1ccc(N2CC(NC(=O)Cc3ccc(F)cc3)CC2=O)cc1C (stereo not given),-2,-3%,.,2%,.,.
COCCCNC(=O)c1ccc2nc3ccccc3c(=O)n2c1,-11,16µM*,21%,20%,.,11%
CN(C)C(=O)OCc1c(-c2ccccc2)ncc2ccccc12,.,-8%,-12%,0%,i,?
Nc1c(C(=O)Nc2ccc(Cl)cc2)sc2nc(N3CCOCC3)c3c(c12)CCCC3,29,4%,10µM*,9%,.,-2%
O=C(O)CN1C(=O)c2cccc3cccc(c23)C1=O,7,.,.,.,.,.
Cc1cccc(NC(=O)COc2ccccc2C(=O)NC(C)c2ccccc2)c1 (stereo not given),-18,-4%,-20%,-1%,i,28µM*
COc1ccc(Cc2nnc(Cl)c3ccccc23)cc1OC,-1,-1%,-1%,4%,i,5%
CC(NCc1cccc(OCc2ccccc2)c1)C(O)c1ccccc1 (stereo not given),-1,-1%,-15%,0%,i,9%
Cc1cccc(-n2c(=O)[nH]c3c(C(N)=O)nc(C(C)C)nc32)c1,3,22µM*,-9%,1%,i,7%
COc1ccc(NS(=O)(=O)c2cccc(C(=O)NNC(=O)c3cncc(Br)c3)c2)cc1,-13,28µM*,2%[15.4 µM],0%,i,13%
CCN(C(=O)COC(=O)c1cc(-c2cccs2)nc2ccccc12)C1CCS(=O)(=O)C1 (stereo not given),24,4%,?,4%,i,-23%
O=C(N/N=C/C=C/c1ccco1)c1ccccc1Cl,-82*,.,?,1%,i,-5%
O=C(N/N=C/c1cccnc1)c1ccc([N+](=O)[O-])cc1Cl,2,0%,-3%,-1%,-83%*,9%
CC(C)CNC(=O)CSc1ccc(Cl)cc1,4,25µM*,-1%,0%,i,2%
COc1ccc2oc(C(=O)OCC(=O)N3CCCC(C)C3)c(C)c2c1 (stereo not given),-9,14µM*,-4%,-1%,i,6%
CCOCCCNC(=O)/C(C#N)=C/c1ccc([N+](=O)[O-])o1,-7,.,1%[15.4 µM],-5%,i,-12%
Cc1cc(-n2c(SCc3ccccc3F)nc3[nH]ncc3c2=O)ccc1Cl,-4,-6%,.,4%,.,.
O=C1C(=O)N(c2ccccn2)C(c2cccc(F)c2)/C1=C(/O)c1ccccc1 (stereo not given),-6,0%,14%,24%,i,15%
COc1ccc(Cl)cc1-c1cc(C(=O)N[C@H](C)c2ccccc2)[nH]n1,.,-8%,.,.,i,.
CSCCC(NS(=O)(=O)c1ccc(C)cc1)C(=O)N1CC=C(c2ccccc2)CC1 (stereo not given),-13,2%,19%,1%,i,5%

# Compound activity from PubChem BioAssay.
